Screening data from PubChem.
G9a block: blocks human histone lysine methyltransferase G9a. Q96KQ7. G9a H3K9 monomethylation, AlphaScreen, 2 h. Potency, µM (highest dose often 102 µM), usual class: inhibitors. 8.8% of 350,000 active; also: nearly all actives have a fitted effect of over 75% in size
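Signal arises when biotinylated H3K9 peptide, once monomethylated, bridges streptavidin donor and antibody-captured acceptor beads. Enzyme at 20 nM was preincubated 15 min with test compounds; peptide 500 nM and SAM 20 uM then reacted for 2 h.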
JMJD2A Tudor inh: JMJD2A Tudor domain (human) inhibition; O75164; AID 504339; Potency, µM (highest dose often 114 µM), hits mostly inhibitors; AlphaScreen JMJD2A-Tudor / H3K4me3 peptide binding; 4.4% of 390,000 active; also: nearly all actives have a fitted effect of over 50% in size
CtBP-E1A inh: inhibitors of CtBP/E1A interaction. AlphaScreen GST-E1A/His-CtBP binding, 1536-well; stronger effect = lower value. activity change, % (test concentration not listed). 0.49% of 340,000 active. AID 651724; in the data active = activity change below about -65%; inconclusive = mostly about -30% to -63%
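Protein mix (5X: 125 nM each GST-E1A, His-CtBP) was incubated with pinned compound 2 h at 37 deg C in dark, in 50 mM Tris pH 8.0 buffer with 300 mM NaCl. Glutathione donor and nickel acceptor beads followed; AlphaScreen signal read after 1 h.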
BAZ2B block: blocks human BAZ2B; Q9UIF8; AlphaScreen BAZ2B-H3K14Ac peptide displacement; Potency, µM (doses to about 114 µM), actives largely listed as inhibitors; 4.4% of 360,000 active; AID 504333; also: nearly all actives have a fitted effect of over 60% in size
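Compounds, titrated to a top concentration of 110 uM, were incubated 30 min at room temperature with preformed BAZ2B/acetyl-K14 H3 peptide complex (50 nM each). Proximity signal was measured by AlphaScreen after 20 min with beads.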
HP1b chromo inh: HP1-beta chromodomain-methylated histone interaction inhibition; AlphaScreen HP1-beta / biotin-H3K9me3 peptide binding; Potency, µM (series often up to 114 µM), hits mostly inhibitors; AID 540317; 0.56% of 390,000 active; also: nearly all actives have a fitted effect of over 70% in size
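HP1-beta protein (50 nM final) preincubated 30 min at room temperature with biotinylated H3(1-18)K9me3 peptide (50 nM) in PBS pH 7.4, 0.01% Tween-20, then compound added for 30 min. AlphaScreen streptavidin donor/nickel chelate acceptor beads (10 ug/mL final), 30 min dark, luminescence read.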
Six1-Eya2 inh: Six1/Eya2 interaction inhibition. AlphaScreen GST-Six1/His-Eya2 binding, biochemical; stronger effect = lower value. AID 651725. Q15475+O00167. activity change, % (test concentration not listed). 0.56% of 360,000 active; in the data active = activity change below about -65%; inconclusive = mostly about -30% to -63%
Target sequence (O00167 whole entry, looked up): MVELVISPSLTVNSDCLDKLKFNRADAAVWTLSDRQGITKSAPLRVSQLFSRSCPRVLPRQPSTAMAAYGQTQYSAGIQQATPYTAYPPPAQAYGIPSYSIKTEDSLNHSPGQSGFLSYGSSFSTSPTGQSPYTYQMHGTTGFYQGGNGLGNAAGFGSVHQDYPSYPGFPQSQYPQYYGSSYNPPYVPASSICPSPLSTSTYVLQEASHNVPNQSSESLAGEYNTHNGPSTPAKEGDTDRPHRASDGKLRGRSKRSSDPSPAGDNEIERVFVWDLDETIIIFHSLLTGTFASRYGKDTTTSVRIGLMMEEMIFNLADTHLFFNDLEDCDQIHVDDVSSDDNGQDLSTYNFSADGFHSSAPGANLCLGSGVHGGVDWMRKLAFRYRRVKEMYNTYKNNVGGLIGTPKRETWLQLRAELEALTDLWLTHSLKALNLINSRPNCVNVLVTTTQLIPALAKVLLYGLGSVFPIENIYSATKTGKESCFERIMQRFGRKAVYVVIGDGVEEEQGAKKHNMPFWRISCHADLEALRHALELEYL
Target sequence (Q15475 whole entry, looked up): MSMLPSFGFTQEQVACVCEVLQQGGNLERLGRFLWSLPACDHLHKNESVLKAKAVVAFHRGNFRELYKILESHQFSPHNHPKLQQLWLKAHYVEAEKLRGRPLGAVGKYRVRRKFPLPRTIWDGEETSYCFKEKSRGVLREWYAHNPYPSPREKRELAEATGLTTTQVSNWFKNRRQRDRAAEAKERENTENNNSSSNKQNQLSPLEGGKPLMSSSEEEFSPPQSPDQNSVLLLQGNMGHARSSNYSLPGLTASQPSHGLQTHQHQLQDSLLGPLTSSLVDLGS
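AlphaScreen luminescence read after one hour at 37 °C in darkness. Pin-transferred compounds met GST-Six1 and His-Eya2 protein (5X stock 250 nM/500 nM) plus glutathione donor and Ni-chelate acceptor beads (5X, 50 ug/mL).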
Hits are given with their value; . = inactive; ? = inconclusive; / = no result given; [ ] = dose if it differs, or a comment. Sampled rows, rich in hits. Any-hit rate of the full collection: about 10%. Unless noted, calls follow the shape of the dose curve; as a rule, active = well fitted inhibition curve with a large enough effect; inconclusive = small, poorly fitted or top-dose-only effect; inactive = no such curve, though single readings can be large or run the other way.

SMILES	G9a block	JMJD2A Tudor inh	CtBP-E1A inh	BAZ2B block	HP1b chromo inh	Six1-Eya2 inh
Cc1ccc2nc(SCC(=O)Nc3cccc(S(=O)(=O)NC4=NCCCCC4)c3)[nH]c2c1	/	.[11.4 µM]	.	?	.	.
COc1ccc(Nc2cc(C)nc3nc(C)nn23)cc1Cl	89µM	.	.	.	.	.
CCO/C=C1/C(=O)N(Cc2ccccc2)C(=O)c2ccccc21	14.1µM	.	.	.	.	.
O=C(O)c1ccc(N=Nc2c(O)[nH]c3ccccc23)cc1	/	.	.	?	.	.
CCN(CC)C(=O)c1sc2c(c1C)c(=O)n(-c1ccc(OC)cc1OC)c(=O)n2CC(=O)Nc1ccccc1	.	.	/	.	.	/
COc1ccc(S(=O)(=O)N2CCN(C(=O)C3COc4ccccc4O3)CC2)cc1 (stereo not drawn)	?	14.1µM	.	17.8µM	?	.
Cc1c(Cl)cccc1NC(=S)NC1CC1	?	.	.	.	.	.
CCOc1ccc(C(=O)CN2CCN(S(=O)(=O)c3ccc(Cl)cc3)CC2)cc1	35.5µM	.	.	.	.	.
Cc1cc(C)c2nc(C)cc(N/N=C/c3ccc(O)cc3)c2c1	?	50µM	-86	40µM	.	?
Cc1cccc(C)c1NC(=O)C1c2cccc[n+]2CC(=O)N1Cc1ccc2c(c1)OCO2 (stereo not drawn)	8.9µM	.	.	.	.	.
CC1CC(C)CN(S(=O)(=O)c2ccc(NC(=O)CN3C(=O)NC(C)(c4ccccc4)C3=O)cc2)C1 (stereo not drawn)	/	.	.	.	.	.
NC(=O)c1c(NC(=O)c2ccco2)sc2c1CCC2	.	.	.	.	.	?
O=C(NC1=NCCS1)c1cccc(S(=O)(=O)N2CCCCC2)c1	.	/	/	.	/	/
CC(C)Nc1oc(-c2cccc3ccccc23)nc1C#N	44.7µM	.	.	.	.	.
COC(=O)c1ccccc1NC(=O)CSc1nc(-c2ccccc2)cc(C(F)(F)F)n1	.	.	/	.	.	/
Cc1c(Cl)cccc1NC(=O)NCc1c(-n2cccc2)sc2c1CCCC2	.	.	/	.	.	/
COc1cc(C(=S)N2CCCCC2)ccc1OCC(=O)Nc1ccccc1Cl	?	.	.	.	.	.
OC(COCC1COc2ccccc2O1)CN1CCN(c2ccccc2)CC1 (stereo not drawn)	.[0.501 µM]	?	.	79.4µM	.	.
COc1ccc(N/N=C(/C#N)S(=O)(=O)c2nsc(C)c2C#N)cc1	?	?	.	?	.	.
O=Nc1ccc(O)c2ncccc12	?	28µM	/	22µM	.	-89
COc1ccc(C2C(C(C)=O)=C(C)N=c3s/c(=C\c4ccc5c(c4)OCO5)c(=O)n32)c(OC)c1 (stereo not drawn)	/	.[11.4 µM]	.	/	.	.
CC1(C)Cc2c(C#N)c(N3CCN(C(=O)c4ccco4)CC3)nc(-c3ccco3)c2CS1	10µM	50.1µM	.	20µM	.	.
CN(C)CCCN=c1cc(-c2ccccc2)oc2ccc(Cl)cc12	56µM	.	.	?	.	.
O=S(=O)(CS(=O)(=O)c1ccc(Cl)cc1)c1ccc(Cl)cc1	/	.	.	.	.	.
CCN(CC)c1ccc(NC(=O)Cn2cc3c(n2)CCC(C)C3)c(C)c1 (stereo not drawn)	4.5µM	?	.	?	?	.
SMILES	G9a block	JMJD2A Tudor inh	CtBP-E1A inh	BAZ2B block	HP1b chromo inh	Six1-Eya2 inh
CC(C)CNc1ncnc2c1ncn2[C@H]1CN(Cc2ccc(C(=O)O)cc2)C[C@@H](CO)O1	/	/	.	/	/	.
O=C(O)CCN1/C(=C/C=Nc2ccccc2)Oc2ccccc21	?	56µM	.	/	.	.
Fc1ccc(Nc2ncnc3ccccc23)cc1	56µM	.	.	.	.	.
O=C1CSC(c2ccc([N+](=O)[O-])cc2)N1c1ccccc1F (stereo not drawn)	.	.	.	.	.	.
O=C(Cc1ccccc1)c1c[nH]c(C(=O)NC2CCCC2)c1	.	.	.	.	.	.
Cc1nc(SCC(=O)Nc2ccc(N3CCOCC3)cc2)nc(C)c1C	40µM	.	.	.	.	.
CCOC(=O)c1sc(NC(=O)c2cc(CC)on2)c(C(=O)OCC)c1C	.	.	/	.	.	/
COc1ccc(C(=O)CN2C(=O)c3ccccc3S2(=O)=O)cc1Br	50.1µM	.	.	.	.	.
O=[N+]([O-])c1ccccc1CNC1CCCCCC1	22µM	50µM	/	?	?	.
c1ccc(Nc2nc(CSc3ncn[nH]3)cs2)cc1	22µM	.	.	.	.	.
CCOc1ccc(Cl)cc1S(=O)(=O)NCc1ccccn1	.	.[11.4 µM]	/	.	.	.
O=C(C1CCCN(Cc2ccc3c(c2)OCO3)C1)N1CCCC1 (stereo not drawn)	10µM	40µM	.	56µM	?	.
CC1=C(C(=O)OCC2CCCO2)C(c2ccc(Cl)cc2)NC(=O)N1 (stereo not drawn)	.[12.7 µM]	.	.	.	.	.
CCn1c(=O)c2c(O)cc(=O)oc2c2ccccc21	.	?	.	.	.	.
O=C(NCCCl)C1Cc2c(ccc3ccccc23)O1 (stereo not drawn)	40µM	.	.	.	.	.
CCOC(=O)c1c(NC(=O)COc2ncnc3ccccc23)sc(C)c1C	.	.	.	.	.	.
CN(C(=O)COC(=O)C1CCN(S(=O)(=O)c2c(Cl)cccc2Cl)CC1)C1CCCCC1	39.8µM	.	.	.	.	.
CCCS(=O)(=O)c1nc(S(=O)(=O)c2ccc(C)cc2)c(N2CCc3ccccc3C2)s1	35µM	.	.	.	.	.
O=Nc1ccc(NO)c2ccccc12	/	/	.	/	/	.
